Laboratory results reported in the supplement of paper PMC12340641.
Counter-ions that a name gives are not always drawn.

Key:
[1] = molecular target: IKZF1 (dCK*-IKZF1 fusion in HEK293FT) (UniProt Q13422); test: inhibition of IKZF1 HTRF signal (DMSO = 0%, pomalidomide 10 uM = 100%); higher = lower IKZF1 protein level; conditions: compound concentration: 5 uM, overnight (~20 h)
Outline: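 Percent inhibition of IKZF1 signal was calculated per plate with vehicle and a reference degrader as anchors. The anchors were 0% for vehicle and 100% for the degrader, applied to background-subtracted 665/620 nm time-resolved FRET ratios from a commercial HTRF total-IKZF1 kit. Signal came from HEK293FT cells stably expressing an IKZF1 fusion, treated overnight at 37 °C with 5 μM compound in single wells of 384-well plates.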

[2] = tested on: HEK293FT dCK*-only; test: relative growth in counter assay (no AraC = 100%, AraC + DMSO = 0%); higher = more growth rescue independent of IKZF1; conditions: compound concentration: 5 uM; AraC concentration: 0.3 uM; overnight pretreatment + 4 days AraC
Outline: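 Nuclei were counted by imaging after Hoechst 33342 staining on day 5, in HEK293FT cells (300/well, 384-well) expressing only an engineered kinase construct. Compound at 5 μM went in 2 h after seeding, followed after overnight at 37 °C by a nucleoside suicide substrate at 0.3 μM plus medium for 4 days. Per plate, wells lacking suicide substrate defined 100% and those with substrate plus vehicle defined 0%.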

[3] = tested on: HEK293FT dCK*-IKZF1; test: relative growth recovery (pomalidomide 10 uM = 100%, DMSO = 0%); higher = more growth rescue (IKZF1 fusion degradation); conditions: compound concentration: 5 uM; AraC concentration: 0.3 uM; overnight pretreatment + 4 days AraC
Outline: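 HEK293FT cells stably expressing a dCK*-IKZF1 fusion (300/well, 384-well) received 5 μM compound 2 h after seeding. After overnight at 37 °C they received a nucleoside suicide substrate at 0.3 μM plus medium for 4 days. On day 5, Hoechst 33342-stained nuclei were counted by whole-well imaging. Growth recovery was normalised per plate to a reference degrader (100%) and vehicle (0%); values are means of duplicates run on different days.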

IKZF1 (dCK*-IKZF1 fusion in HEK293FT), sequence (Q13422 whole entry, looked up, the tested form may be a part): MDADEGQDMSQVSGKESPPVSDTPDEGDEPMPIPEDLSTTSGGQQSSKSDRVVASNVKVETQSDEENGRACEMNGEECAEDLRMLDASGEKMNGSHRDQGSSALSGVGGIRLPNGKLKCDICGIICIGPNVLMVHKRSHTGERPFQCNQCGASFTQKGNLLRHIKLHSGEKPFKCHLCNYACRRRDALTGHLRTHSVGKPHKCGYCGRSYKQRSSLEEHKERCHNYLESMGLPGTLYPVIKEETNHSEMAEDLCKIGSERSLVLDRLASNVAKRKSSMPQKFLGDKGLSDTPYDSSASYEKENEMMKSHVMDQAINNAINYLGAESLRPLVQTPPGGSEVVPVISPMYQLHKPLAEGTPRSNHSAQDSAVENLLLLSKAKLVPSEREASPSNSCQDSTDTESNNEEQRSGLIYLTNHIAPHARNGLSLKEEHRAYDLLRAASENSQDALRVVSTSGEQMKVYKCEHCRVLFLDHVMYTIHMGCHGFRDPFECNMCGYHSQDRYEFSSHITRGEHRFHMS

SMILES	inhibition of IKZF1 HTRF signal [1]	relative growth in counter assay [2]	relative growth recovery [3]
CN(Cc1cnc2nc(N)nc(N)c2n1)c1ccc(C(=O)N[C@@H](CCC(=O)O)C(=O)O)cc1	-18.9%	-31.2%	-10.1%
N#Cc1ccc(O[C@H]2CC[C@H](NC(=O)c3ccc(N4CCC(CN5CCN(c6cc7c(cc6F)C(=O)N(C6CCC(=O)NC6=O)C7=O)CC5)CC4)nn3)CC2)cc1Cl (some centres not stated)	-5.24%	6.3%	-0.69%
CC(C)(C)C1CCc2c(sc(NC(=O)c3ccco3)c2C(=O)O)C1 (configuration not stated)	-23.8%	-8.81%	-0.515%
CN(Cc1cnc2nc(N)nc(N)c2n1)c1ccc(C(=O)NC(CCC(=O)O)C(=O)O)cc1 (configuration not stated) [Methotrexate]	-46%	-30.3%	-9.97%
CCOC(=O)CC(=O)N1CCSC1COc1ccccc1OC (configuration not stated) [Moguisteine]	-1.23%	6.33%	-0.775%
CCCSc1ccc2[nH]c(NC(=O)OC)nc2c1 [Albendazole]	3.53%	6.7%	-0.675%
COc1ccc2cc1Oc1ccc(cc1)C[C@H]1c3cc(c(OC)cc3CCN1C)Oc1c(OC)c(OC)cc3c1[C@H](C2)N(C)CC3 [Tetrandrine (Fanchinine)]	8.84%	-14.3%	-3.42%
CCN(CC)CCCC(C)Nc1ccnc2cc(Cl)ccc12 (configuration not stated)	-24.3%	-29.9%	-9.51%
CCN(CC)CCCC(C)Nc1ccnc2cc(Cl)ccc12 (configuration not stated) [Chloroquine Diphosphate]	-13.4%	1.31%	0.365%
CN(C)CCC=C1c2ccccc2CCc2ccccc21 [Amitriptyline HCl]	22.6%	6.15%	-1.42%
CC[C@]1(O)C[C@@H]2C[N@@](CCc3c([nH]c4ccccc34)[C@@](C(=O)OC)(c3cc4c(cc3OC)N(C)[C@H]3[C@@](O)(C(=O)OC)[C@H](OC(C)=O)[C@]5(CC)C=CCN6CC[C@]43[C@@H]65)C2)C1.O=S(=O)(O)O [Vinblastine (sulfate)]	-4.41%	-34.3%	-11.4%
CC(C)(C)c1ccc(-c2nc3cccc(N4CCN(Cc5ccc6nccnc6c5)CC4)c3[nH]2)cc1	-23.9%	5.2%	9.79%
C1CCC(N/C(=N/C23CC4CC(CC(C4)C2)C3)N2CCOCC2)CC1	-35.4%	13%	1.62%
CNCCC(Oc1ccc(C(F)(F)F)cc1)c1ccccc1 (configuration not stated)	-36.8%	6.85%	0.235%
Nc1nc(N)c2nc(-c3cccc(O)c3)cnc2n1	28.6%	-10.5%	-2.13%
CN(C)CCCN1c2ccccc2Sc2ccc(Cl)cc21	-47.9%	-0.83%	-1.89%
CO[C@H]1O[C@@H]2O[C@@]3(C)CC[C@H]4[C@H](C)CC[C@@H]([C@H]1C)[C@@]24OO3 [Artemether]	-2.04%	-7.46%	-4.6%
COc1cc(NS(=O)(=O)c2ccc(N)cc2)ncn1	-31.4%	-5.7%	-0.825%
O=C(NC(NC(=S)Nc1ccc(F)c([N+](=O)[O-])c1)C(Cl)(Cl)Cl)C(c1ccccc1)c1ccccc1 (configuration not stated)	-19.4%	-20.4%	-10.6%
CC(C)c1ccc(-c2cc(=O)c3ccccc3o2)cc1	-25.6%	-5.2%	0.225%
CCNC(=O)Nc1ccc(-c2nc3c(c(N4CCOC[C@@H]4C)n2)CCN(C2COC2)C3)cc1	68.5%	-31.5%	-12.3%
Nc1ncnc2c1ncn2[C@@H]1O[C@H](COP(=O)(O)OP(=O)(O)OP(=O)(O)OP(=O)(O)OC[C@H]2O[C@@H](n3cnc4c(N)ncnc43)C(O)C2O)C(O)C1O (some centres not stated) [P1,P4-DI(adenosine-5')tetraphosphate ammonium salt]	-38%	5.12%	1.01%
S=C=Nc1ccc(N=C=S)cc1	20.8%	3.25%	-1.61%
Cc1cc(Nc2ncc(Cl)c(Nc3ccccc3S(=O)(=O)C(C)C)n2)c(OC(C)C)cc1C1CCN(CC(=O)NCCOCCOCCOCCOCCOCCNc2cccc3c2C(=O)N(C2CCC(=O)NC2=O)C3=O)CC1 (configuration not stated)	54.5%	6.9%	64.6%
OCCN1CCN(CCCN2c3ccccc3Sc3ccc(Cl)cc32)CC1	-36.5%	3.78%	4.08%
Oc1cc(O)cc(/C=C/c2ccc(O)c(O)c2)c1 [piceatannol]	6.73%	-9.71%	-2.98%
C=C1C(=O)O[C@@H]2C[C@@]3(C)CCC[C@H](C)C3=C[C@H]12 [alantolactone]	-31.2%	-28%	-7.37%
O=C(O)c1ccccc1-c1c2cc(I)c(=O)c(I)c-2oc2c(I)c(O)c(I)cc12	23.2%	-0.87%	-1.36%
CO[C@H]1C[C@@H]2CC[C@@H](C)[C@@](O)(O2)C(=O)C(=O)N2CCCC[C@H]2C(=O)O[C@H]([C@H](C)C[C@@H]2CC[C@@H](O)[C@H](OC)C2)CC(=O)[C@H](C)/C=C(\C)[C@@H](O)[C@@H](OC)C(=O)[C@H](C)C[C@H](C)/C=C/C=C/C=C/1C [Rapamycin]	-24.4%	-20.8%	-7.58%
